High-throughput results deposited in PubChem by several laboratories.
Rows were chosen to be rich in hits. Some 1.9% of all compounds tested hit in one or more screens of this group.
aDG glyco up = alpha-DG glycosylation activation | 360,000 tested, 0.22% active | activation, % at 10 µM | Pro5-aDG cells, alpha-DG glycosylation AlphaScreen (IIH6); 0% Pro5, 100% B10-LARGE cell signal;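 active = activation of at least 8% versus controls, or a plate z-score of at least 8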;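 also: Pro5 are CHO cells carrying HIG-tagged alpha-DG that lacks glycosylation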
PG9 Ab binder = small molecules binding HIV-1 gp120 antibody PG9 | inhibition, % at 6.7 µM | 360,000 tested, 0.43% active | TR-FRET gp120-PG9 antibody binding; in the data active = inhibition above about 8.5%
ZTA DNA inh = counter-screen for EBNA-1 inhibitors: inhibitors of Epstein-Barr virus ZTA; inhibition, % at 11 µM; AID 2234; 320,000 tested, 0.15% active; ZTA-DNA binding, fluorescence polarization; P03206; in the data active = inhibition above about 33%
Target sequence (P03206 whole entry, looked up): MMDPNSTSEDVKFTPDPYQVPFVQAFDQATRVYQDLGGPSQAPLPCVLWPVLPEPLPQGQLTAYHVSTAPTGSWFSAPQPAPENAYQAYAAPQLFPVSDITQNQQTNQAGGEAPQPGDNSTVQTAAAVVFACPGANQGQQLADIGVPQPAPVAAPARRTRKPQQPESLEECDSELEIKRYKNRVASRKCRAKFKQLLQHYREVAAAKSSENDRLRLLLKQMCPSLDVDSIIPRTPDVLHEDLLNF
EBNA-1 inh = blocks EBNA-1 binding to DNA; 300,000 tested, 0.34% active; inhibition, % at 14.8 µM; AID 1950; EBNA-1 DNA binding, fluorescence polarization; in the data active = inhibition above about 28%
Rev-erbA mod = Rev-erb alpha (human) modulation; P20393; Rev-erbα–FITC-DNA binding, fluorescence polarization, 90 min; activity, % at 10 µM; 370,000 tested, 0.79% active; AID 1259318;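 active = activity above about 14%, limit read from the data; passing the limit was not always enough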;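 also: 0% = DMSO wells with 35 nM protein and 100% = DMSO wells with 750 nM protein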
p47phox inh = p47phox (human) inhibition. AID 1274. 220,000 tested, 0.53% active. inhibition, % at 24.7 µM. p47phox/p22phox peptide binding, fluorescence polarization, 2 h;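 active = inhibition above about 30%, limit read from the data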;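 also: 0% = p47phox with labelled peptide and 100% = labelled peptide alone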
Target sequence (P14598 whole entry, looked up): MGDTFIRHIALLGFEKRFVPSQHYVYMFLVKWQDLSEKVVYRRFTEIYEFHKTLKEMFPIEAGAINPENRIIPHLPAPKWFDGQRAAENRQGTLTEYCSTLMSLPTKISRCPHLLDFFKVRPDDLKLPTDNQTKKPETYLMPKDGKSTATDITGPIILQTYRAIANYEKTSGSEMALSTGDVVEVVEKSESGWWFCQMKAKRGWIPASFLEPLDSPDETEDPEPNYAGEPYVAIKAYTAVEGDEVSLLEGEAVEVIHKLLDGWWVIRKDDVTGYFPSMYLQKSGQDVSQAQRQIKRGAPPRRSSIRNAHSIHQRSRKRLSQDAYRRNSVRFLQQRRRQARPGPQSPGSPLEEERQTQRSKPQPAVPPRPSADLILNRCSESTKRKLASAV
PG9 bind confirm = PG9 antibody binding, confirmed; TR-FRET PG9 antibody binding, biochemical; 1,500 tested, 90% active; inhibition, % at 6.7 µM; shares compounds with PG9 Ab binder; in the data active = inhibition above about 9%
PGV04 Ab binding = binds control antibody PGV04 in PG9 binder counter-screen | shares compounds with PG9 Ab binder | TR-FRET PGV04 antibody-gp120 binding, biochemical | inhibition, % at 6.7 µM | 1,500 tested, 95% active; in the data active = inhibition above about 9.5%
PG9 bind DR = PG9 antibody binding, dose response; 95 tested, under 10 active; shares compounds with PG9 Ab binder; AID 651848; TR-FRET PG9 antibody-gp120 binding inhibition; IC50, µM; in the data active = IC50 below about 10 µM
PGV04 binding DR = counter-screen for PG9 binders: binding to control antibody PGV04. shares compounds with PG9 Ab binder. TR-FRET binding to control antibody PGV04. IC50, µM. 95 tested, 20% active
PG126 binding DR = PG126 binding, dose response counter-screen | shares compounds with PG9 Ab binder | 95 tested, 20% active | AID 651939 | TR-FRET binding to antibody PG126, counterscreen | IC50, µM
Active calls of the source: *; x = no result shown. Rule as the data show it, unless noted: active = IC50 below about 9 µM; inactive = the rest.

SMILES | aDG glyco up | PG9 Ab binder | ZTA DNA inh | EBNA-1 inh | Rev-erbA mod | p47phox inh | PG9 bind confirm | PGV04 Ab binding | others
Cc1cc2cc(CNC(=O)Cc3ccc([N+](=O)[O-])cc3)ccc2n1C | 0 | 10* | 4 | 7 | -6 | -11 | 13* | 21*
CC(C)N1CCCCC(NC(=O)c2ccc(F)c(F)c2)C1=O (stereo not given) | x | x | x | x | -1 | x | x | x
COc1ccc2c(c1)C(C)CC(C)(C)N2C(=O)CSc1ncn[nH]1 (stereo not given) | 0 | 16* | -8 | 8 | -7 | 1 | 11* | 15*
CN1CCN(CCCN2c3ccccc3Sc3ccccc32)CC1 | x | x | x | x | -2 | x | x | x
O=C(O)c1cc(-c2cccs2)nc2ccc(Br)cc12 | 0 | 40* | 19 | 8 | 6 | x | 54* | 77*
C(#Cc1ccccc1)C[N+]1(CC#Cc2ccccc2)CCCC1 | 0 | -1 | 7 | 14 | 3 | -5 | x | x
CCc1nnc2sc(-c3cc(-c4ccccc4)nc4ccccc34)nn12 | 1 | 8.6* | -15 | 6 | 13 | -13 | 7 | 10*
COC(=O)C1CN(Cc2cn(Cc3ccccc3)nn2)CCS(=O)(=O)N1Cc1ccc(Cl)cc1 (stereo not given) | x | x | x | x | 5 | x | x | x
O=C(CSc1nc2ccccc2c(=O)n1Cc1ccccc1)NCc1ccco1 | 0 | 20* | -9 | 8 | 8 | -2 | 21* | 25*
Cn1ccc2c(N3c4ccccc4CCc4ccccc43)cc3c(c21)C1CCC3O1 (stereo not given) | 5 | 19* | x | x | -8 | x | 5 | 7
CCOc1ccc(-n2c(SCC(=O)Nc3ccc(S(=O)(=O)Nc4cc(C)nc(C)n4)cc3)nnc2-c2ccc(OC)cc2)cc1 | x | x | x | x | 2 | x | x | x
CSc1ncccc1C(=O)OCC(=O)Nc1ccc(Cl)cn1 | 0 | 17* | x | x | -3 | x | 9.9* | 15*
COc1ccc(-c2nc3c(C)cc(Br)cn3c2CC(C)(C)C)cc1OC | 0 | 22* | x | x | -3 | x | 25* | 40*
CCN1C(=O)C2(C(C(=O)c3cc4ccccc4o3)=C(O)C(=O)N2CCCN2CCOCC2)c2ccccc21 (stereo not given) | 0 | 36* | 10 | 8 | -4 | 2 | 45* | 55*
COC(=O)C1CN(Cc2cn(Cc3ccc(Cl)cc3)nn2)CCS(=O)(=O)N1Cc1ccccc1 (stereo not given) | x | x | x | x | 2 | x | x | x
O=C1C(=O)N(CCN2CCOCC2)C(c2ccccc2)/C1=C(\O)c1ccc2c(c1)OCCO2 (stereo not given) | 0 | 15* | 9 | 0 | -6 | x | 21* | 23*
Cc1ccc(NC(=O)C2CC(=O)N/C(=N/N=C/c3ccco3)S2)cc1 (stereo not given) | 0 | 0 | 22 | 4 | 8 | -12 | x | x
O=C1Cc2c([nH]c3ccc(Br)cc23)-c2ccccc2N1 | 0 | 11* | x | x | -8 | x | 16* | 22*
O=C1CC(c2ccc(F)cc2)Cc2nc(NCc3ccco3)ncc21 (stereo not given) | 0 | 9.4* | 12 | -6 | 6 | -3 | 18* | 23*
Cc1cc(NC(=O)c2ccc3c(c2)C(=O)N(CCC(C)C)C3=O)no1 | 0 | 12* | -23 | 6 | -2 | -9 | 7 | 8
COC(=O)[C@]12CCCCC=C1N(Cc1ccc(OC)cc1)C(=O)[C@@H]2CC(=O)N1CCCCC1 | x | x | x | x | -4 | x | x | x
CCc1cccc(C)c1NC(=O)CCCSc1nc2ccccc2s1 | 0 | 0 | -1 | -5 | 3 | -10 | x | x
CCOc1ccc(CC(=O)Nc2c(C(=O)Nc3ccccc3)oc3ccccc23)cc1OCC | 0 | 23* | 21 | 7 | 13 | -6 | 22* | 33*
COc1ccc(CCNC(=O)C/C(C)=N/NC(=O)c2ccc(Cl)cc2Cl)cc1OC | 0 | -2 | 2 | 2 | -1 | x | x | x
CCC(CO)Oc1cc(NCc2ccc(O)cc2)c2ncn(C(C)C)c2c1 (stereo not given) | 0 | -3 | x | x | 1 | x | x | x
SMILES | aDG glyco up | PG9 Ab binder | ZTA DNA inh | EBNA-1 inh | Rev-erbA mod | p47phox inh | PG9 bind confirm | PGV04 Ab binding | others
Cc1cc(-c2ccc(Br)s2)nc(-n2cccc2)n1 | 0 | 8 | x | x | 7 | -19 | x | x
COc1ccc(CN2C[C@]3(C=C4CCCCC4n4c(=O)n(-c5ccccc5)c(=O)n43)N=C2NC(=O)c2ccccc2)c(OC)c1 (stereo not given in full) | x | x | x | x | -1 | x | x | x
COc1ccc(-n2c(CCc3ccccc3)nnc2SCC(=O)c2ccc(Cl)cc2)cc1 | 0 | -1 | 0 | 9 | 3 | -4 | x | x
CC12CCC3c4ccc(O)cc4CCC3C1C[C@H](O)[C@@H]2O (stereo not given in full) | x | x | x | x | -3 | x | x | x
CCCOc1ccc(C2C(C(=O)c3ccc(C)o3)=C(O)C(=O)N2Cc2ccco2)cc1 (stereo not given) | 0 | 14* | 13 | 24 | -1 | x | 16* | 21*
CCCC1=Nc2cc(C(=O)NCCCN3CCOCC3)ccc2Sc2ccccc21 | 0 | 12* | 18 | 2 | 4 | x | 11* | 15*
CCc1c(C(=O)Nc2cc(C)ccc2OC)[nH]c(C)c1C(C)=O | 0 | 20* | 17 | 23 | -2 | -95 | 19* | 24*
COCC#Cc1ccc(CC[C@H]2O[C@H]3CC[C@H](CO)O[C@H]3C[C@H]2n2cc(C(C)(C)O)nn2)cc1 | x | x | x | x | -2 | x | x | x
O=C(CN1CCc2onc(-c3ccc(-n4cc(C5=CCCCC5)nn4)cc3)c2C1=O)N1CCOCC1 | x | x | x | x | 4 | x | x | x
c1ccc(-c2nc3c4ccccc4ccn3c2CC2CCCCC2)cc1 | 4 | -2 | x | x | -2 | x | x | x
CCc1c(C)nc2ccc(Br)cc2c1Cl | 0 | 9.3* | 7 | 3 | 4 | 0 | 24* | 26*
O=C(CSc1nc2ccccc2c(=O)n1Cc1ccc(F)cc1)NCc1cccs1 | 0 | 16* | -9 | 6 | 4 | -9 | 16* | 33*
COc1ccc(-c2cn3nc(SCC(=O)NC4CCCCC4)ccc3n2)cc1 | 1 | 33* | -4 | -9 | -2 | x | 62* | 75*
